Screening results deposited in PubChem BioAssay by Sanford-Burnham Center for Chemical Genomics.
The list is not random: actives were taken first. Their share in the collection is about 6.3%.
tim23-1 inh – growth inhibitors of tim23-1 mutant yeast, primary screen, luminescence, uHTS. S. cerevisiae tim23-1 growth, BacTiter-Glo luminescence, 24 h. inhibition, % at 20 µM. 330,000 compounds, 1.3% hits. AID 463212, 2010;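 active = growth inhibition of the mutant yeast at or above 50%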;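 also: temperature-sensitive mutant grown at 25 °C; plate controls were DMSO-treated mutant yeast for no effect and medium wells lacking yeast for full effect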
tim10-1 inh – growth inhibitors of tim10-1 mutant yeast, primary screen, luminescence, uHTS; S. cerevisiae tim10-1 ts strain growth, BacTiter-Glo, 24 h; inhibition, % at 20 µM; 330,000 compounds, 2.2% hits;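 active = inhibition of at least 40%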;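 also: mutant grown at 25 °C; 0% = DMSO wells with yeast and 100% = wells holding no yeast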
TIM10 inh – growth inhibitors of isogenic TIM10 control yeast, primary screen, counter-screen for tim10-1 yeast inhibitor project, luminescence, uHTS | S. cerevisiae TIM10 strain growth, BacTiter-Glo luminescence, 24 h | inhibition, % at 10 µM | 330,000 compounds, 1.4% hits | AID 463195, 2010;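 active = inhibition of 40% or more at the single tested concentration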;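 also: wild-type TIM10 isogenic control strain grown at permissive 25 °C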
MPTP inh – mitochondrial permeability transition pore inhibitors, primary screen, biochemical, isolated mouse mitochondria, absorbance; Ca2+ swelling absorbance, 30 min; inhibition, % at 10 µM; 360,000 compounds, 1.4% hits; AID 602449, 2012;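 active = inhibition of 50% or more, scaled per plate between neutral and stimulator controls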;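 also: 0% = DMSO wells given calcium and 100% = 1 mM EGTA wells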
Mdm2-MdmX inh – inhibitors of human Mdm2-MdmX association, primary screen, cell-based, luminescence, split luciferase, SaOS-2, uHTS. SaOS-2 split-luciferase Mdm2/MdmX complementation. inhibition, % at 8 µM. 330,000 compounds, 3% hits. AID 485346, 2010;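 active = inhibition of at least 50% at 8 µM in the primary screen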
Target sequence (O15151 whole entry, looked up): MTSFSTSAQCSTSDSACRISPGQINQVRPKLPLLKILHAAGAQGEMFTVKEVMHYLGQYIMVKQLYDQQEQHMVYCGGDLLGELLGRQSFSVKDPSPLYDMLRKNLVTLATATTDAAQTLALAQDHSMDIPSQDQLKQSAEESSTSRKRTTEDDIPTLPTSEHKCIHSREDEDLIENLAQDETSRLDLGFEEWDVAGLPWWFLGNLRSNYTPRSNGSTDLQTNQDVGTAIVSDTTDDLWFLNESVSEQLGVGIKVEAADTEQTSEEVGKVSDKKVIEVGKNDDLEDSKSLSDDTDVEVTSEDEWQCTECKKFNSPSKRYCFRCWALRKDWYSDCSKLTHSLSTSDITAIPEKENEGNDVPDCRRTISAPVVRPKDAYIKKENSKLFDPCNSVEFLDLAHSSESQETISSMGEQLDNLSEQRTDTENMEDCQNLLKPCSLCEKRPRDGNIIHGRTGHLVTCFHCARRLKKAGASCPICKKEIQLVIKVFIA
Target sequence (Q00987 whole entry, looked up): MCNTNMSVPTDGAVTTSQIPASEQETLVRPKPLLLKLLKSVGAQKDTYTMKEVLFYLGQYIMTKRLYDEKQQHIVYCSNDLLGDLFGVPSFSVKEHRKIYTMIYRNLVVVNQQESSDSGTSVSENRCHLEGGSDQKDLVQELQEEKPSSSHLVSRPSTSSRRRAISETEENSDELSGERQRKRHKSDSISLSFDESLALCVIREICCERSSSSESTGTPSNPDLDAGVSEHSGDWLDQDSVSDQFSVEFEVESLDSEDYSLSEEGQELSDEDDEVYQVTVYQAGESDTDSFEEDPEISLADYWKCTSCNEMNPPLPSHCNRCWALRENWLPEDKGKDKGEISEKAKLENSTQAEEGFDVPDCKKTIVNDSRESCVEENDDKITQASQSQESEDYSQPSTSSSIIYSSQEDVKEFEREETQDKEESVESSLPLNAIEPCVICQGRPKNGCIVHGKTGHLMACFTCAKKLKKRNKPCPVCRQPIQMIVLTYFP
MPTP counter – fluorescence retest of MPTP screen hits in isolated mitochondria, single concentration. 5,000 compounds, 78% hits. inhibition, % at 10 µM. shares compounds with MPTP inh. AID 624504, 2012. membrane potential, Rhodamine 123 fluorescence; in the data active = inhibition above about 22%;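 also: 0% = DMSO vehicle and 100% = positive control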
MPTP abs DR – mitochondrial permeability transition pore inhibitors, dose response, biochemical, absorbance, uHTS hits | 780 compounds, 58% hits | shares compounds with MPTP inh | IC50, µM | isolated mitochondria swelling; in the data active = IC50 below about 20 µM
MPTP counter DR – fluorescent counter-screen in isolated mitochondria, dose response, counter-screen for MPTP inhibitor project, biochemical, fluorescence, uHTS hits; shares compounds with MPTP inh; IC50, µM; isolated mitochondria counterscreen, fluorescence read-out; 780 compounds, 49% hits; in the data active = IC50 below about 80 µM
Numbers without * were called inactive; i = inactive; . = no result given.

SMILES	tim23-1 inh	tim10-1 inh	TIM10 inh	MPTP inh	Mdm2-MdmX inh	MPTP counter	others
c1ccc(CC[C@@H]2CC[C@@H](CCc3ccccc3)N2)cc1	6.7	-6.0	9.5	68.9*	4.0	-5.3	MPTP abs DR=10.2*;MPTP counter DR=>80
Cc1cccc2sc(NC(=O)C3CCN(S(=O)(=O)c4cc([N+](=O)[O-])ccc4Cl)CC3)nc12	-59.5	6.0	25.4	99.5*	31.8	74.6*
CC1=NC(Nc2nc(C)c3ccccc3n2)=NC(C)(C)C1	9.1	8.4	0.8	50.5*	19.5	45.0*
COc1ccc(Cn2c(C)c(C)c(C#N)c2NC(=O)Nc2ccc(Cl)cc2)cc1	-13.4	16.6	-8.9	93.5*	10.3	77.5*
CC(C)COC(=O)N(C)C[C@@H]1OCc2cnnn2CCCC(=O)N([C@H](C)CO)C[C@H]1C	.	.	.	-0.6	.	.
O=C(N/N=C/c1cccc(C(F)(F)F)c1)c1ccccc1O	13.0	-1.5	-10.7	64.8*	-14.9	54.9*
OC[C@@H]1CN(Cc2cccs2)C[C@H](n2cnc3c(NCc4ccc(F)cc4)ncnc32)O1	.	.	.	-0.9	.	.
Cc1ccc(NC(=O)c2ncn(CCCNCc3ccccn3)n2)cc1C	.	.	.	0.2	.	.
COc1ccc(NC(=O)C2Cc3c(-c4ccc(Cl)cc4)ccnc3O2)cc1OC (configuration not stated)	.	.	.	69.9*	.	79.8*
CCOC(=O)Cc1nnc2c(Nc3ccccc3F)nc3nonc3n12	24.5	23.9	15.3	92.2*	11.2	124.9*
O=C(O)c1ccc(N2C(=O)/C(=C/C=C/c3ccccc3)SC2=S)cc1	15.6	15.0	14.0	1.2	18.7	.
OCCNc1ncnc2c1ncn2[C@H]1CN(C2CCCC2)C[C@@H](CO)O1	.	.	.	-0.9	.	.
COc1cc(/C=C(\C#N)c2nc3ccccc3[nH]2)cc(Br)c1OCc1ccccc1	12.2	-4.0	19.2	63.6*	20.1	72.9*
CCOC(=O)c1cc2c(ccn2C)n1Cc1cc(C)ccc1C	6.6	16.7	-0.8	0.3	4.4	.
Cc1ccc(NC(=O)c2cc(S(=O)(=O)NCCc3ccccc3)ccc2F)cc1Cl	39.6	31.6	33.2	55.5*	28.1	70.8*
Cc1ccccc1NC(=S)NCCC(c1ccccc1)c1ccccc1	22.2	17.6	16.6	0.5	30.2	.
COc1ccc(NC(=O)Nc2ccc(C)cc2OC(F)F)cc1OC	7.5	7.8	18.6	52.3*	5.4	36.3*
C/C(=N\NC(=O)c1cccc(Cl)c1)C1C(=O)c2ccccc2C1=O	32.7	-25.7	9.9	88.6*	-14.6	85.3*
O=C(NCc1cccnc1)c1cc(C2CCCN(C(=O)c3cccc(O)c3)C2)on1 (configuration not stated)	.	.	.	17.7	.	.
COc1ccc(C(C)(O)c2nc(-c3cccc(O)c3)cs2)cc1 (configuration not stated)	.	.	.	2.6	.	.
COc1cccc(C(=O)NNC(=O)c2ccc3ccccc3c2O)c1	12.6	5.7	-1.7	4.7	7.5	.
CCOC(=O)c1sc(NC(=O)CSc2nc3cccnc3n2C)nc1C	-0.2	-3.0	9.1	5.7	4.7	.
CN(C)CCCNS(=O)(=O)c1ccc(NC2CCCCCC2)c([N+](=O)[O-])c1	-0.8	-2.9	-2.0	85.1*	45.6	81.2*
CC(=O)Nc1ccc(-c2ccnc3c2CC(C(=O)Nc2cccc(N(C)C)c2)O3)cc1 (configuration not stated)	.	.	.	-0.8	.	.
CCOc1ccc(OCC)c(NC(=O)CSc2nc3ccccc3c(=O)n2C)c1	-4.9	1.2	-2.0	93.1*	22.1	74.5*
COc1cccc(CNC(=O)c2cc3c(C)nc4ccccc4c3o2)c1	11.6	9.1	-27.3	59.9*	19.8	33.6*
